Drawing on PubChem BioAssay (NCI), this text covers growth inhibition for 38 molecules.

Assay [1] can be described thus: NCI Yeast Anticancer Drug Screen. Data for the rad50 strain (AID 155).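 Also: 0% = growth of vehicle-only cultures of the same strain.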 The following applies: S. cerevisiae rad50 strain growth inhibition; at 50.0 µM; active compounds read high. The gist of the method: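 Vehicle-treated cultures provide the reference for the growth inhibition reported for compound-exposed, repair-deficient yeast.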
A short description of assay [2]: NCI Yeast Anticancer Drug Screen. Data for the mec2-1 strain (AID 157). The following applies: S. cerevisiae mec2-1 strain, at 50.0 µM, active compounds read high. The gist of the method: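 Test agents were screened against the mec2-1 yeast strain, with defined DNA repair or cell cycle alteration. Growth was scored as inhibition against vehicle-only controls.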
Assay [3] in a line: NCI Yeast Anticancer Drug Screen. Data for the sgs1 mgt1 strain (AID 161).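 Also: 0% = growth of cultures given vehicle only.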 As to conditions: S. cerevisiae sgs1 mgt1 strain, at 50.0 µM, active compounds read high. The method, boiled down:
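Inhibition of yeast growth, normalised to vehicle-treated controls, is reported for a strain bearing genetic alterations in DNA damage repair.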

A short description of assay [4]: NCI Yeast Anticancer Drug Screen. Data for the cln2 rad14 strain (AID 165).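 Also: 0% = growth equal to vehicle treated cultures.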 As to conditions: S. cerevisiae cln2 rad14 strain, at 50.0 µM, active compounds read high. The gist of the method: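 Growth of compound-exposed yeast (cln2 rad14 genotype) measured and expressed as inhibition relative to vehicle.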
Assay [5] is described as follows: NCI Yeast Anticancer Drug Screen. Data for the bub3 strain (AID 167). As to conditions: S. cerevisiae bub3 mutant strain, at 50.0 µM, active compounds read high. The gist of the method:
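Mutant yeast screening strain plus compound; vehicle-treated cultures serve as the 0% inhibition reference.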

Assay [6] in a line: NCI Yeast Anticancer Drug Screen. Data for the mlh1 rad18 strain (AID 175). The following applies: S. cerevisiae mlh1 rad18 strain growth inhibition; at 50.0 µM; active compounds read high. The gist of the method:
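In this whole-cell yeast screen, a strain with altered DNA damage repair is challenged with compound, and its growth is measured against matched vehicle-treated controls.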

Compounds without any hit were thinned out: in the full panel of roughly 79,000, 15% have a hit. Unmarked numbers belong to inactive results. Calls of active or inactive are those of the source. Rule as the data show it: active = growth inhibition above about 70%; inactive = the rest.

Consider `CSc1nc(=O)cnn1C`, for which the growth inhibition in assay [1] is -22.3%; in assay [2] it was -8.6%; in assay [3] it was -15.6%; in assay [4], -0.5%; in assay [5] it was -49.2%; in assay [6], -5.35%.
As for `O=C(OCc1ccccc1)N(CCCCN(CCCNC(=O)C(F)(F)F)C(=O)OCc1ccccc1)CCCNC(=O)C(F)(F)F`, the growth inhibition was -14.8% in assay [1]; -9.7% in assay [2]; 21.4% in assay [3]; 20.4% in assay [4]; 21.8% in assay [5]; -33.8% in assay [6].
As to `NC(=O)c1cc2c(c3c1CCCC3)CCCC2`, the growth inhibition is 4.2% in assay [1]; -6.6% in assay [2]; -3.55% in assay [3]; -52% in assay [4]; -13.9% in assay [5]; -2.3% in assay [6].
Consider `CCOC(=O)c1cccc(OCC)c1`, for which the growth inhibition in assay [1] was 6.95%; in assay [2], 18.1%; in assay [3] it was -7.65%; in assay [4] it was -43%; in assay [5] it was 3.5%; in assay [6], 6.7%.
Turning to `CC/C(=C/CO)c1ccccc1`, the growth inhibition is 46.5% in assay [1]; 5.65% in assay [2]; 17.6% in assay [3]; 6.05% in assay [4]; 10.8% in assay [5]; 36.4% in assay [6].
For `C[n+]1cccc(/C=C/C(=O)Nc2ccccc2)c1`, the growth inhibition in assay [1] was 5.8%; in assay [2], 7%; in assay [3], -24.1%; in assay [4], 5.95%; in assay [5], 12.1%; in assay [6] it was 19.4%.
As to `C=CCOC1OC(CO)C(O)C(O)C1O` (stereo not drawn), the growth inhibition in assay [1] was 9.8%; in assay [2] it was 38%; in assay [3], 29.2%; in assay [4], 11.5%; in assay [5], 7.3%; in assay [6], 9.35%.
`Nc1ccccc1NC(=O)c1nc2ccccc2[nH]1`: the growth inhibition in assay [1] was 1.55%; in assay [2], 15.2%; in assay [3], 19.6%; in assay [4] it was 6%; in assay [5], 7.8%; in assay [6] it was 4.5%.
With `COc1ccc([N+](=O)[O-])cc1F`, the growth inhibition is 10.9% in assay [1]; -12.8% in assay [2]; 5.5% in assay [3]; -6.9% in assay [4]; 8.25% in assay [5]; 31.8% in assay [6].
Regarding `CN(/N=C(\C(=O)O)c1ccccc1)C1=NCCN1`, the growth inhibition in assay [1] is -12%; in assay [2] it was -7.95%; in assay [3], -4.65%; in assay [4], 41.2%; in assay [5] it was -1.4%; in assay [6] it was 9.3%.
As for `COc1cc(OC)c2nc(C)c3c(c2c1)SCC3`, the growth inhibition in assay [1] was -0.5%; in assay [2], -23.1%; in assay [3], 5.25%; in assay [4], 7.4%; in assay [5], 28.6%; in assay [6], 20%.
Consider `COC(=O)c1ccc(C[P+](c2ccccc2)(c2ccccc2)c2ccccc2)cc1`, for which the growth inhibition is 15.5% in assay [1]; 7.75% in assay [2]; 44.3% in assay [3]; 40.2% in assay [4]; 0.95% in assay [5]; 43.1% in assay [6].
With `O=c1cc(C=Nc2ccc(-c3csc(-c4ccccc4)n3)cc2)[nH]c(=S)[nH]1`, the growth inhibition in assay [1] was 97.2% (active); in assay [2], 91.2% (active); in assay [3] it was 97.7% (active); in assay [4], 97.2% (active); in assay [5], 96.5% (active); in assay [6], 98% (active).
For `O=C(O)CCBr`, the growth inhibition in assay [1] is 8.1%; in assay [2], -10.1%; in assay [3] it was 44.5%; in assay [4], 0%; in assay [5], 6.5%; in assay [6], 43.8%.
Take `CCN(CC)Cc1cc(C)c(O)c(N=Nc2ccc(-c3ccc(N)c(OC)c3)cc2OC)c1C`: the growth inhibition in assay [1] was -21.4%; in assay [2], 12.7%; in assay [3], -8.05%; in assay [4] it was -2.05%; in assay [5], -6.1%; in assay [6], -21.4%.
For the molecule `CSc1ccc(C(=O)C[n+]2cc3ccccc3cc2C)cc1`, the growth inhibition was -34.4% in assay [1]; -2.5% in assay [2]; -16.1% in assay [3]; -26.6% in assay [4]; 2.75% in assay [5]; 0.7% in assay [6].
With `CSC1(C)C(=O)Nc2ccc(C(F)(F)F)cc21` (stereo not drawn), the growth inhibition in assay [1] was 9.35%; in assay [2], 4.8%; in assay [3] it was -0.05%; in assay [4], 17.7%; in assay [5], -6.15%; in assay [6], 0.1%.
Regarding `CC(=O)OCC(OC(C)=O)C(OC(C)=O)C(OC(C)=O)C(S)S` (stereo not drawn), the growth inhibition in assay [1] was 5.2%; in assay [2], 50.1%; in assay [3] it was 30.1%; in assay [4], -4.2%; in assay [5] it was 29.9%; in assay [6], 28.9%.
With `CCCCCCCCCCCC(=O)N(CCOC(=O)c1ccccc1)CCc1ccccc1`, the growth inhibition was 32.6% in assay [1]; 9.45% in assay [2]; 16.6% in assay [3]; 19.2% in assay [4]; -3.2% in assay [5]; 24.5% in assay [6].
Regarding `CC(=O)OC[C@@H](COC(=O)/C=C/c1ccc(O)cc1)OC1OC(CO)C(O)C(O)C1O` (stereo partly drawn), the growth inhibition is -1.45% in assay [1]; -37.2% in assay [2]; -21.8% in assay [3]; 1.7% in assay [4]; -17.1% in assay [5]; -1.8% in assay [6].
Turning to `O=C(NCSC1=NCCS1)NCSC1=NCCS1`, the growth inhibition was -7.05% in assay [1]; -20.4% in assay [2]; 6.85% in assay [3]; 16.5% in assay [4]; 2.85% in assay [5]; -14.8% in assay [6].
On to `Cc1nc2ccccc2s1`, for which the growth inhibition in assay [1] was 25.1%; in assay [2], 48.2%; in assay [3], 7.9%; in assay [4], 29%; in assay [5], -1.35%; in assay [6], 4.05%.
With `CCS(=O)(=O)c1ccc(NC(=O)OC2CCCCCC2)cc1`, the growth inhibition in assay [1] was -2.65%; in assay [2], -2.25%; in assay [3], 25.8%; in assay [4], -1.25%; in assay [5] it was 12.3%; in assay [6], 7.8%.
Regarding `O=C(O)CC(NC(=O)OCc1ccccc1)C(=O)OCc1ccccc1` (stereo not drawn), the growth inhibition in assay [1] was 0.55%; in assay [2], 17.9%; in assay [3], -12.3%; in assay [4], -16.6%; in assay [5] it was -21.1%; in assay [6] it was -20.1%.
For `CC1=C(c2cc(C(=O)Nc3ccc(Cl)cc3)nc(=S)[nH]2)Sc2ccccc2N1`, the growth inhibition in assay [1] was -30.9%; in assay [2] it was -15.2%; in assay [3], -46%; in assay [4], -1.45%; in assay [5], -5.65%; in assay [6] it was -35.4%.
Turning to `COC(=O)c1ccccc1NC(=NC1CCCCCC1)NS(=O)(=O)c1ccc(C)cc1`, the growth inhibition in assay [1] was 30.4%; in assay [2] it was 11.2%; in assay [3], -13.8%; in assay [4], -8.15%; in assay [5], 0.3%; in assay [6], -31.3%.
Turning to `Nc1ccc2c(c1)C(=O)CCCC2`, the growth inhibition is 1.55% in assay [1]; -8.95% in assay [2]; -2.15% in assay [3]; -10.1% in assay [4]; 1.25% in assay [5]; 14.1% in assay [6].
Consider `C/C=C\COC(=O)C(C)OC(=O)OCC` (stereo not drawn), for which the growth inhibition in assay [1] was 14.2%; in assay [2], 11.8%; in assay [3] it was 4.85%; in assay [4] it was 5.75%; in assay [5], -0.65%; in assay [6], 0.5%.
As to `COc1ccc(C(=O)C[n+]2cc(Br)cc3ccccc32)cc1`, the growth inhibition in assay [1] is -3.1%; in assay [2], 11.8%; in assay [3], 1.5%; in assay [4], 22.9%; in assay [5] it was -3.05%; in assay [6], 54.5%.
Take `COc1cc(/C=N/N2CN(C(C)C(=O)O)B(NCCC(C)C)N=C2N)cc(OC)c1` (stereo not drawn): the growth inhibition in assay [1] was 0.85%; in assay [2], -10.4%; in assay [3] it was 22%; in assay [4], -3.7%; in assay [5], 23.6%; in assay [6] it was -6%.
`Cc1c(C)n(COCCO)c2ncnc(N)c12`: the growth inhibition in assay [1] is -14.2%; in assay [2], -37.1%; in assay [3], -23.6%; in assay [4] it was 13.8%; in assay [5], -12.6%; in assay [6], -39%.
As for `CCC=Nc1ccccc1CO`, the growth inhibition in assay [1] is 12.2%; in assay [2] it was 8.5%; in assay [3], -1.05%; in assay [4] it was 30.3%; in assay [5] it was -4%; in assay [6] it was 5.4%.
Take `COC(=O)CCC(C)C1CCC2C3CCC4CC5CCC4(C)C3(O5)C(Br)C(Br)C12C` (stereo not drawn): the growth inhibition in assay [1] is -11.8%; in assay [2], -48.1%; in assay [3] it was -32.5%; in assay [4], -33%; in assay [5], -25.5%; in assay [6], -4.8%.
For `CC(C)(N=NC(C)(C)C(=O)NCCO)C(=O)NCCO`, the growth inhibition in assay [1] is -6.15%; in assay [2] it was -6.65%; in assay [3] it was 0.85%; in assay [4], 19.7%; in assay [5] it was 2%; in assay [6] it was -0.65%.
Take `C/C=C(/C)c1cccc(OCc2ccccc2)c1OCc1ccccc1`: the growth inhibition in assay [1] was -19.1%; in assay [2], 9.35%; in assay [3] it was -5.65%; in assay [4], -21.6%; in assay [5] it was -17.3%; in assay [6], -7.05%.
`COc1ccc2c(c1)OC(C)(C)C(c1ccccc1)=C2c1ccc2c(c1)NCCO2`: the growth inhibition in assay [1] is 1%; in assay [2], -2.35%; in assay [3], 11.1%; in assay [4] it was -38.5%; in assay [5], -22.6%; in assay [6], 32.2%.
Consider `CC(=O)NC1C(O)C(O)C(CO)OC1n1nc(SCc2ccccc2)c(=O)[nH]c1=O` (stereo not drawn), for which the growth inhibition in assay [1] was 3.9%; in assay [2], 11.9%; in assay [3], -12.9%; in assay [4] it was -5.65%; in assay [5] it was -24.4%; in assay [6], -36.5%.
`CCOC(=O)C1C=NC([N+](=O)[O-])=C1Br` (stereo not drawn): the growth inhibition was 0.15% in assay [1]; 24.8% in assay [2]; 13.4% in assay [3]; -4.25% in assay [4]; 18.4% in assay [5]; 9.15% in assay [6].
